Compound activity (PubChem)
Hits are enriched below; roughly 0.54% of the tested compounds scored in any of these assays.
BH1578 lux ind: induces V. cholerae light production without autoinducers | AID 588436 | activation, % at 18.7 µM | 350,000 compounds, 0.16% hits | V. cholerae BH1578 lux reporter, luminescence, 6 h; in the data active means activation mostly above about 9.7%, no sharp cut-off; inconclusive means no clear call, values can overlap the other calls; inactive means mostly below about 3.7%
FadD28 FP inh: blocks FadD28 binding to the bisubstrate probe | fluorescence polarization | inhibition, % at 12.5 µM | 360,000 compounds, 0.22% hits | AID 588549; in the data active means inhibition above about 8.5%, passing the limit was not always enough; inconclusive means no clear call, values can overlap the other calls
BioA inh: BioA (M. tuberculosis) enzyme inhibition; purified M. tuberculosis BioA enzyme, plate reader; 360,000 compounds, 0.096% hits; AID 602481; inhibition, % at 9.99 µM; in the data active means inhibition above about 40%; inconclusive means no clear call, values can overlap the other calls
TcdB GH inh: TcdB glycohydrolase inhibition. 350,000 compounds, 0.24% hits. AID 652162. P18177. inhibition, % at 9.99 µM. TcdB glycohydrolase enzymatic assay, plate reader; in the data active means inhibition above about 10%
* = called active by the depositor; i = inactive; u = inconclusive; x = not tested or not shown.

SMILES	BH1578 lux ind	FadD28 FP inh	BioA inh	TcdB GH inh
Cc1ccc(CN2C(=O)CN=C(c3ccccc3)c3ccccc32)cc1	2	-5	5	12*
CCCCCCNC(=O)c1c(O)c2cccc3c2n(c1=O)CCC3	17*	0	-2	x
COCC(=O)N1CC2(CCN(C(=O)c3ccccn3)CC2)c2c(n(C)c3cc(OC)ccc23)[C@@H]1CO	x	x	x	1
Cc1cn2c(N)c(C=C3C=C(Cl)C(=O)C(Cl)=C3)c(=O)nc2s1	-1	15*	x	2
CCN1CCN(c2ccc([N+](=O)[O-])cc2C=C2C(=O)NC(=O)NC2=O)CC1	0	-3	0	0
Cn1c(=O)c(=O)n(C)c2cc(S(=O)(=O)N3CCCC3C(=O)NCc3ccco3)ccc21 (configuration not stated)	i	-3	0	0
O=C(C[C@@H]1C[C@H]2c3cc(NC(=O)c4ccc5c(c4)OCO5)ccc3O[C@H]2[C@@H](CO)O1)NCc1cc(F)ccc1F	x	x	-1	0
CCCCCCCCCCCCCCCC(=O)OC(CC(=O)O)C[N+](C)(C)C (configuration not stated)	-1	17*	18	2
Cc1[nH]ccc2c1[nH]c1cc(=O)ccc12	-1	0	-1	10*
COc1ccc2c(/C=N/Nc3ccc(C(=O)O)cc3)c[nH]c2c1	i	14*	2	3
Cn1c(=O)[nH]c(=O)c2c1[nH]c(=S)n2Cc1ccc(Cl)cc1	-1	-3	-4	14*
CN(C)c1ccc(/C=C/c2cccc[n+]2[O-])cc1	0	0	-8	13*
CN(c1ccc(C(=O)NCCSCc2ccc(Cl)cc2)cc1)S(=O)(=O)c1ccccc1	-1	3	x	-6
CN(C)c1ccc(N=Nc2ccc(S(N)(=O)=O)cc2)cc1	0	-2	0	-5
COc1cc(OC)nc(NC(=O)CS(=O)(=O)c2ccccc2)n1	33*	-1	-1	x
CC(N)C(=O)NC(C(=O)N1CCCC1C(=O)NC(c1ccccc1)c1ccccc1)C(C)C (configuration not stated)	0	0	0	11*
Cc1ccc(CSCCNC(=O)c2ccc(Cl)c(S(=O)(=O)N3CCOCC3)c2)cc1	0	34*	10	x
O=C(C[C@@H]1CC[C@H](NC(=O)CN2CCOCC2)[C@@H](CO)O1)NC1CCCCC1	x	x	-1	0
Cc1cc2cc(CNC(=O)Nc3ccc(Cl)c(Cl)c3)ccc2n1C	0	13*	-2	3
O=S(=O)(c1ccc(Nc2ccc(-c3ccc4c(c3)OCCO4)nn2)cc1)N1CCCC1	i	11*	0	0
CCN(CC)c1ccc2nc3ccccc3[n+](CC)c2c1	1	-1	7	x
COc1cc(/C=N/n2c(-c3ccccc3)n[nH]c2=S)ccc1O	i	-2	x	18*
CCCNC(=O)C[C@@H]1CC[C@@H]2[C@H](COc3ccc(NC(=O)c4cc(C)on4)cc3C(=O)N2C)O1	x	x	-2	0
COc1cccc(NC(=O)Cn2cnc3c(oc4nc5c(cc43)CCCC5)c2=O)c1	0	-2	-1	0
CCOc1ccc2nc3cc(N=Nc4ccc(N)nc4N)ccc3c(N)c2c1	2	25*	x	x
SMILES	BH1578 lux ind	FadD28 FP inh	BioA inh	TcdB GH inh
COc1ccc(CN(C)C[C@@H]2OCCCC[C@H](C)Oc3ccc(NS(=O)(=O)c4cccs4)cc3C(=O)N([C@@H](C)CO)C[C@@H]2C)cc1	x	x	2	1
CCOC(=O)c1ccccc1NC(=O)C1=COCCO1	i	-4	1	3
CCOC(=O)c1[nH]nc(-c2cc(CC)c(O)cc2O)c1-c1cscn1	0	-3	-1	15*
O=C(c1ccccn1)N(Cc1ccco1)C1(C(=O)NC2CCCC2)CCCCC1	-1	-1	x	x
CC1=C(C(=O)OCC2CCCO2)C(c2coc3ccccc3c2=O)C2=C(CCCC2=O)N1 (configuration not stated)	5	0	x	13*
COc1ccc(C2=CC3=C(Br)C(=O)C(C)(OC(=O)c4ccco4)C(=O)C3=CO2)cc1 (configuration not stated)	-1	10*	-1	x
Cc1onc(-c2ccccc2)c1C(=O)c1ccccc1	-2	-1	-2	0
COc1ccc(/C=C(/C#N)C(=O)Nc2ccc(O)cc2)cc1C(=O)O	i	-2	x	18*
O=C(C[C@H]1CC[C@H]2[C@@H](COC[C@H](O)CN2Cc2cc(F)cc(F)c2)O1)NC1CCCC1	x	x	-2	0
COc1ccc(CNC(=O)c2ccc(Cl)c(S(=O)(=O)N3CCCCCC3)c2)cc1	-1	8.7*	-1	0
CC(C)(C)C(=O)OCc1cn(-c2ccccc2)nn1	0	-2	-3	x
COc1ccccc1S(=O)(=O)N1CC[C@H]2[C@H](CO)Nc3ccc(-c4ccccc4)cc3[C@H]21	x	x	10	0
